# According to PubChem BioAssay (NCATS):
# Inconclusive results are not listed. The source made the active and inactive calls. The call rests on the fitted dose curve; in most records, active means well fitted curve in the direction sought with a large enough effect; inconclusive means small, poorly fitted or top-dose-only effect, or another doubt; inactive means no such curve, though single readings can be large; an effect the other way counts as inactive or inconclusive.
# Assay: BET inhibitor-based combinations targeting novel dependencies in MECOM-rearranged (r) AML: SET-2 cell line (AID 2202231); further: nearly all actives have a fitted effect of over 35% in size;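 on viability: plate controls were DMSO treated cells for no effect and wells without cells for full effect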
# Settings: SET-2 AML cells viability, CellTiter-Glo luminescence, 48 h; viability: hits give low values, concentration not given here
# Outline: (§1)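 Cells were plated at 500 per well and exposed to an 11-point dose series of each drug for 48 hr. Viability was measured by CellTiter-Glo luminescence, normalized to DMSO and empty-well controls, and summarized as AUC and per-cell-line Z-AUC.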
# Potency means the concentration at half of the fitted maximal effect.
SMILES,Potency,viability
O=C1CCc2cc(OCCCCc3nnnn3C3CCCCC3)ccc2N1,16.6 µM (active),–
CCN(CC)CCCC(C)Nc1ccnc2cc(Cl)ccc12 (stereo not drawn),–,102% (inactive)
CC(C)c1c(C(=O)Nc2ccccc2)c(-c2ccccc2)c(-c2ccc(F)cc2)n1CC[C@@H](O)C[C@@H](O)CC(=O)O,7.23 µM (active),–
CC(=O)O[C@]1(C(C)=O)CC[C@H]2[C@@H]3C=C(Cl)C4=CC(=O)[C@@H]5C[C@@H]5[C@]4(C)[C@H]3CC[C@@]21C,–,80.8% (inactive)

# Assay: BET inhibitor-based combinations targeting novel dependencies in MECOM-rearranged (r) AML: OCI-AML3 cell line (AID 2202232); further: nearly all actives have a fitted effect of over 35% in size;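 on viability (% of control): plate controls were DMSO vehicle wells for no effect and wells without cells for full effect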
# Settings: CellTiter-Glo luminescence, 48 h; Potency: OCI-AML3 viability; series mostly up to 46 µM
# Outline: as §1
SMILES,Potency,viability (% of control)
O=C1CCc2cc(OCCCCc3nnnn3C3CCCCC3)ccc2N1,inactive,–
CCN(CC)CCCC(C)Nc1ccnc2cc(Cl)ccc12 (stereo not drawn),–,92.2% [at 8.46 µM] (inactive)
CC(C)c1c(C(=O)Nc2ccccc2)c(-c2ccccc2)c(-c2ccc(F)cc2)n1CC[C@@H](O)C[C@@H](O)CC(=O)O,3.23 µM (active),–
CC(=O)O[C@]1(C(C)=O)CC[C@H]2[C@@H]3C=C(Cl)C4=CC(=O)[C@@H]5C[C@@H]5[C@]4(C)[C@H]3CC[C@@]21C,inactive,–

# Assay: BET inhibitor-based combinations targeting novel dependencies in MECOM-rearranged (r) AML: AML-194 cell line (AID 2202237; further: nearly all actives have a fitted effect of over 40% in size;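 on viability (% of control): plate controls were vehicle wells for no effect and wells without cells for full effect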)
# Settings: AML-194 (MECOM-r AML) viability, CellTiter-Glo, 48 h; series mostly up to 46 µM
# Outline: as §1
SMILES,Potency,viability (% of control)
O=C1CCc2cc(OCCCCc3nnnn3C3CCCCC3)ccc2N1,inactive,–
CCN(CC)CCCC(C)Nc1ccnc2cc(Cl)ccc12 (stereo not drawn),–,111% [at 8.46 µM] (inactive)
Cc1ccc(-c2cc(C(F)(F)F)nn2-c2ccc(S(N)(=O)=O)cc2)cc1,inactive,–
CC(C)c1c(C(=O)Nc2ccccc2)c(-c2ccccc2)c(-c2ccc(F)cc2)n1CC[C@@H](O)C[C@@H](O)CC(=O)O,12.9 µM (active),–
CC(=O)O[C@]1(C(C)=O)CC[C@H]2[C@@H]3C=C(Cl)C4=CC(=O)[C@@H]5C[C@@H]5[C@]4(C)[C@H]3CC[C@@]21C,inactive,–
